MsrA act = activators of bovine methionine sulfoxide reductase A; 360,000 tested, 0.3% active; activation, % at 10.6 µM; AID 602163; purified bovine MsrA, absorbance read-out; in the data active = activation above about 7.5%
HGIII-sPLA2 inh = Blocks human group III sPLA2 activity | inhibition, % at 12.2 µM | QFRET BODIPY PC-A2 liposome hydrolysis, fluorescence | 370,000 tested, 0.56% active;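 active = inhibition above mean plus 3 SD of compounds lying within the high and low control bounds, cut at about 19% in these data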
Target sequence (Q9NZ20 whole entry, looked up): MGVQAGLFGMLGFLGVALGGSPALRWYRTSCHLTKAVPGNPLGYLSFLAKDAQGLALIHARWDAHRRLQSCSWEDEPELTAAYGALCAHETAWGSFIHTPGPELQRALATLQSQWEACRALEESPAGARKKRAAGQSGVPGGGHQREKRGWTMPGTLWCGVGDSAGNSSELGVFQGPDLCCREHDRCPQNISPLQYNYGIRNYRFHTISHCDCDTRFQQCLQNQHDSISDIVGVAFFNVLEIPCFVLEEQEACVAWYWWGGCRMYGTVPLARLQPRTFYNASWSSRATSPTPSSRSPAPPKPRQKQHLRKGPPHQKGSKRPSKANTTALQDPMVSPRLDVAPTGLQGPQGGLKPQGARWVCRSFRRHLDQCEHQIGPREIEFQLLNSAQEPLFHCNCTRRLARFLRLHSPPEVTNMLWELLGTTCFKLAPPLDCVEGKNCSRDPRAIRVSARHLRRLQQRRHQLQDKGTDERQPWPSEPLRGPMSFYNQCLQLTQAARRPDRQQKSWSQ
MsrA inh = bovine MsrA inhibition; inhibition, % at 15.5 µM; AID 651718; purified bovine MsrA, absorbance read-out; 360,000 tested, 0.75% active; in the data active = inhibition above about 4.5%
rCAG binder = r(CAG) repeat RNA binding; inhibition, % at 3 µM; 370,000 tested, 1.3% active; TO-PRO-1 dye displacement fluorescence;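 active = inhibition above the plate cutoff, the mean of all test compounds on that plate plus 3 SD, cut at about 35% in these data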;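 note: higher means more dye released from RNA so lower well fluorescence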
MsrA activ conf = confirmation of bovine methionine sulfoxide reductase A activators; activation, % at 10.6 µM; shares compounds with MsrA act; purified bovine MsrA, absorbance read-out; 1,000 tested, 12% active; AID 602270; in the data active = activation above about 4%;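 note: enzyme coupled to thioredoxin and thioredoxin reductase with NADPH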
A number is an active result. An excerpt weighted towards active compounds, which were near 2.8% of everything screened.

Results for Cc1cc(C)c(S(=O)(=O)/N=C2/C=C(Sc3ncn[nH]3)C(=O)c3ccccc32)cc1C ?
MsrA act: 14; HGIII-sPLA2 inh: inactive; MsrA inh: 61; rCAG binder: 56; MsrA activ conf: 8.0

Results for COc1cc(/C=N\N=C2/SC(CC(=O)O)C(=O)N2c2ccc(O)cc2)ccc1O (configuration not stated) ?
MsrA act: inactive; HGIII-sPLA2 inh: inactive; MsrA inh: inactive; rCAG binder: inactive

How did Cc1nc2ccccn2c1-c1ccnc(=S)[nH]1 do in these assays?
MsrA act: 8.8; HGIII-sPLA2 inh: inactive; MsrA inh: inactive; rCAG binder: inactive; MsrA activ conf: inactive

How did COc1ccc(C(=O)N/N=C/c2cccnc2)cc1 do in these assays?
MsrA act: inactive; HGIII-sPLA2 inh: inactive; MsrA inh: inactive; rCAG binder: inactive

What do the screens show for `Cc1ccc(NC(=O)Nc2nnc(Cc3ccc(F)cc3)s2)cc1`?
MsrA act: inactive; HGIII-sPLA2 inh: inactive; MsrA inh: inactive; rCAG binder: inactive

What do the screens show for `COc1cccc(-c2cnc3c(NC(C)=O)cc(-c4cccc(C(=O)N(C)C)c4)cn23)c1`?
MsrA act: inactive; HGIII-sPLA2 inh: inactive; MsrA inh: inactive; rCAG binder: inactive

Results for COc1cc(OC)cc(-c2sc3ccc(OC)cc3c2C#CC2(N)CCCCC2)c1 ?
MsrA act: inactive; HGIII-sPLA2 inh: inactive; MsrA inh: inactive; rCAG binder: inactive

How did CCCN1C(=O)N(C)C(N(O)C(=O)NC)C1(C)C (configuration not stated) do in these assays?
MsrA act: 14.4; HGIII-sPLA2 inh: inactive; MsrA inh: inactive; rCAG binder: inactive; MsrA activ conf: inactive

What do the screens show for `Cc1c(C(=O)N2CCCC2)sc(NC(=O)c2ccccc2)c1C#N`?
MsrA act: inactive; HGIII-sPLA2 inh: inactive; MsrA inh: 4.6; rCAG binder: inactive

How did O=C(CSc1nnc(Cc2ccccc2)o1)NCCN1C(=O)CSC1=O do in these assays?
MsrA act: 19.4; HGIII-sPLA2 inh: inactive; MsrA inh: inactive; rCAG binder: inactive; MsrA activ conf: inactive

What do the screens show for `CCCOC(=O)CN1C(=O)c2ccccc2C1=O`?
MsrA act: inactive; HGIII-sPLA2 inh: inactive; MsrA inh: inactive; rCAG binder: inactive

How did COc1cc([N+](=O)[O-])ccc1NC(=O)NCC1CCN(Cc2ccc(Cl)cc2)CC1 do in these assays?
MsrA act: 21.6; HGIII-sPLA2 inh: inactive; MsrA inh: inactive; rCAG binder: inactive; MsrA activ conf: inactive

What do the screens show for `S=c1[nH]c2ccc(Cl)cc2[nH]1`?
MsrA act: inactive; HGIII-sPLA2 inh: inactive; MsrA inh: inactive; rCAG binder: inactive

How did COc1cccc2cc(-c3nnc(SCC(=O)Nc4nc(C)cs4)n3C)oc12 do in these assays?
MsrA act: inactive; HGIII-sPLA2 inh: inactive; MsrA inh: inactive; rCAG binder: inactive

What do the screens show for `O=C(NCCN1CCCCC1)c1ccc2c(c1)OCCO2`?
MsrA act: 10; HGIII-sPLA2 inh: inactive; MsrA inh: inactive; rCAG binder: inactive; MsrA activ conf: inactive

How did CCOC(=O)c1[nH]c2ccc(OC)cc2c1NS(=O)(=O)c1ccc(OC)cc1OC do in these assays?
MsrA act: 9.7; HGIII-sPLA2 inh: inactive; MsrA inh: inactive; rCAG binder: inactive; MsrA activ conf: inactive

What do the screens show for `NC1=C(Br)C(=O)c2ccccc2C1=O`?
MsrA act: 9.7; HGIII-sPLA2 inh: inactive; MsrA inh: inactive; rCAG binder: inactive; MsrA activ conf: 9.4

What do the screens show for `Cc1cc(C=C2C(=O)c3ccccc3C2=O)c(C)n1-c1ccc(C(=O)O)cc1`?
MsrA act: inactive; HGIII-sPLA2 inh: inactive; MsrA inh: inactive; rCAG binder: inactive

What do the screens show for `COc1cc(/C=N/Nc2ccc(S(N)(=O)=O)cc2[N+](=O)[O-])cc(OC)c1O`?
MsrA act: inactive; HGIII-sPLA2 inh: inactive; MsrA inh: inactive; rCAG binder: inactive

What do the screens show for `COC(=O)CCCNC(=O)c1ccc2oc(CCCc3ccccc3)nc2c1`?
MsrA act: 11; HGIII-sPLA2 inh: inactive; MsrA inh: inactive; rCAG binder: inactive; MsrA activ conf: inactive

What do the screens show for `COc1ccccc1NS(=O)(=O)c1ccc(O)c(C(=O)OCc2cccc([N+](=O)[O-])c2)c1`?
MsrA act: inactive; HGIII-sPLA2 inh: inactive; MsrA inh: inactive; rCAG binder: inactive

Results for Cc1cnc(C(=O)OCC(=O)Nc2cccc3ccccc23)cn1 ?
MsrA act: 13; HGIII-sPLA2 inh: inactive; MsrA inh: inactive; rCAG binder: inactive; MsrA activ conf: inactive

How did Clc1ccc(CN=C(Nc2ccccc2)NC2CCCCC2)cc1 do in these assays?
MsrA act: inactive; HGIII-sPLA2 inh: inactive; MsrA inh: inactive; rCAG binder: inactive

Results for CC1(C)CC(=O)C2=C(C1)N(CC1CCCO1)C(=O)NC2(C(F)(F)F)C(F)(F)F (configuration not stated) ?
MsrA act: 11.0; HGIII-sPLA2 inh: inactive; MsrA inh: inactive; rCAG binder: inactive; MsrA activ conf: inactive

Results for Cc1cc(C)cc(N=C2SC(CC(=O)Nc3ccccc3)C(=O)N2CCN2CCOCC2)c1 (configuration not stated) ?
MsrA act: inactive; HGIII-sPLA2 inh: inactive; MsrA inh: inactive; rCAG binder: inactive

What do the screens show for `Cc1ccccc1OCCCC(=O)NC1CCCCC1`?
MsrA act: inactive; HGIII-sPLA2 inh: inactive; MsrA inh: inactive; rCAG binder: inactive

What do the screens show for `CCCCCC#CCN1CCN(C23CC4CC(CC(C4)C2)C3)CC1`?
MsrA act: 8.8; MsrA activ conf: inactive

Results for Cc1cccc(N2CCN(S(=O)(=O)c3ccc(-c4coc(C)n4)cc3)CC2C)c1 (configuration not stated) ?
MsrA act: 7.7; HGIII-sPLA2 inh: inactive; MsrA inh: inactive; rCAG binder: inactive; MsrA activ conf: inactive

What do the screens show for `CCCCCn1c(=N)c(S(=O)(=O)c2ccc(Cl)cc2)cc2c(=O)n3cccc(C)c3nc21`?
MsrA act: inactive

What do the screens show for `Cc1cc(Cl)c(OCCCNC2CCCC2)c(Br)c1`?
MsrA act: inactive; HGIII-sPLA2 inh: inactive; MsrA inh: inactive; rCAG binder: inactive

How did COc1cc(/C=N/NC(=O)c2cccc([N+](=O)[O-])c2)ccc1OCc1ccc(C)cc1 do in these assays?
MsrA act: 8.3; HGIII-sPLA2 inh: inactive; MsrA inh: inactive; rCAG binder: inactive; MsrA activ conf: inactive

Results for Cc1ccc(Sc2ncccc2C(=O)O)c(C)c1 ?
MsrA act: inactive; HGIII-sPLA2 inh: inactive; MsrA inh: inactive; rCAG binder: inactive

What do the screens show for `COc1ccc(C(=O)N/C(=C\c2cn(S(=O)(=O)N(C)C)c3ccccc23)C(=O)NCCN2CCOCC2)cc1`?
MsrA act: 18; HGIII-sPLA2 inh: inactive; MsrA inh: 4.6; rCAG binder: inactive; MsrA activ conf: inactive

Results for CC[C@H]1C(=O)[C@@H](Cc2ccccc2)[C@@H]2CCN3C(=O)CCC[C@H]1[C@H]23 ?
MsrA act: 17; HGIII-sPLA2 inh: inactive; MsrA inh: inactive; rCAG binder: inactive; MsrA activ conf: inactive

How did Cn1cc(S(=O)(=O)Nc2ccc3c(c2)OCCO3)cn1 do in these assays?
MsrA act: inactive; HGIII-sPLA2 inh: inactive; MsrA inh: inactive; rCAG binder: inactive

Results for CCN1C(=O)N(C)[C@@H](c2ccccc2)C(C(=O)OC)=C1C ?
MsrA act: 9.3; HGIII-sPLA2 inh: inactive; MsrA inh: inactive; rCAG binder: inactive; MsrA activ conf: inactive

Bioassay records: PubChem BioAssay, The Scripps Research Institute Molecular Screening Center
